Screens: PubChem, National Center for Advancing Translational Sciences (NCATS)
WRN inhibitor = blocks human WRN helicase; Q14191; WRN helicase unwinding, fluorescent forked duplex, kinetic; Potency, µM (series often up to 114 µM), without a hit: at the highest dose activity change, negative = inhibition, most hits filed as inhibitors; hit rate 0.46% among 360,000; AID 651768; further: on the % scale 0 is the no-effect control and ±100 the full control effect; nearly all actives have a fitted effect of over 55% in size
Target sequence (Q14191 whole entry, looked up): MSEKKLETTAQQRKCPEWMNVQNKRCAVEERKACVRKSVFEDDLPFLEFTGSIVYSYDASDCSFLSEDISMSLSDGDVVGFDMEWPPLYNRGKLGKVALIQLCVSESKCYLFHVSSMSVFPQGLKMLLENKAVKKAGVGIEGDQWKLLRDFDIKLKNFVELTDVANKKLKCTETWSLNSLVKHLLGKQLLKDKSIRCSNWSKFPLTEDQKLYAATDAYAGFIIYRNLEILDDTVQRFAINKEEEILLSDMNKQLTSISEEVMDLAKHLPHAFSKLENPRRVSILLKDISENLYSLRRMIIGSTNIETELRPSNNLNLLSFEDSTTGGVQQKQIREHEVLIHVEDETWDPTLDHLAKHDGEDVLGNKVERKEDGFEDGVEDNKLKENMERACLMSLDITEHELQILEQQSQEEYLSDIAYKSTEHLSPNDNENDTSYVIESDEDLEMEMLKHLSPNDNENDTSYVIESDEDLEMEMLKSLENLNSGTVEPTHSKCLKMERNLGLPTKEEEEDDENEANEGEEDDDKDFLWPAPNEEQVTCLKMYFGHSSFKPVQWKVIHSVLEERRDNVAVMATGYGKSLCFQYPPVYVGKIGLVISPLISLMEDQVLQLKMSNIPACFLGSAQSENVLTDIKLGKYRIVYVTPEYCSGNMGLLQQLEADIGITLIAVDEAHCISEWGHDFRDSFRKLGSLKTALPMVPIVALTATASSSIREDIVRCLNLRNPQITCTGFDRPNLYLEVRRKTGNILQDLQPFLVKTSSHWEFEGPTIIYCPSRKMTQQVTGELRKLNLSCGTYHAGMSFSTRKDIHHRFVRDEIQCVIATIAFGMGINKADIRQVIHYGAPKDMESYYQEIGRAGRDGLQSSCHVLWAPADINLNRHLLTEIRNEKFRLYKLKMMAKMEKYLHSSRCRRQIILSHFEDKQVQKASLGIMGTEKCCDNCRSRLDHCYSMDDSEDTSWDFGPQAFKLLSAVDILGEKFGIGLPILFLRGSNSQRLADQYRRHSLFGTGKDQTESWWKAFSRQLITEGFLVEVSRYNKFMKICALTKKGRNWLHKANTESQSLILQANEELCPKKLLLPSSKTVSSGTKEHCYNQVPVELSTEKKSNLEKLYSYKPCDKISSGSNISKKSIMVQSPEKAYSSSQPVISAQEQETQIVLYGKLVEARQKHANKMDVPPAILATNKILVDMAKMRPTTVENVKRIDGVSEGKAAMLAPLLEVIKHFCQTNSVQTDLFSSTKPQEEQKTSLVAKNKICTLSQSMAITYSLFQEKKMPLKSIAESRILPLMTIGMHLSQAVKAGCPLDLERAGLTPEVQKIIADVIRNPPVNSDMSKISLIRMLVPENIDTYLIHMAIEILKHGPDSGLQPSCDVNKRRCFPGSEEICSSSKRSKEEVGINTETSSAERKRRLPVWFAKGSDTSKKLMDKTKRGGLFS
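Fluorescence dequenching readout, ex 525 nm/em 598 nm, kinetic mode: forked duplex DNA (100 nM final) with adjacent fluorophore and quencher unwound by WRN (20 nM final) with 2 mM ATP. Compound preincubation 15 min, room temperature.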
POLH inh = inhibitors of human DNA polymerase eta; Q9Y253; recombinant Pol eta, fluorescent DNA replication assay; Potency, µM (top dose mostly 114 µM), for the others: at the top dose activity change, negative = inhibition, usual class: inhibitors; hit rate 1.2% among 390,000; AID 588591; further: on the % scale 0 is the no-effect control and ±100 the full control effect
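Pol eta (10 nM) was preincubated with compounds for 15 min at room temperature, after which fluorescent replication substrate (50 nM final) was added to start the reaction. Fluorescence was read kinetically at 0 and 10 min.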
POLB inh = DNA polymerase beta (human) inhibition. Potency, µM (titrated, usually from 114 µM), for the others: top-dose activity change, negative = inhibition, usual class: inhibitors. P06746. hit rate 1.3% among 340,000. Pol beta primer extension/strand displacement, fluorescence kinetic; further: on the % scale 0 is the no-effect control and ±100 the full control effect
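10 nM enzyme + cpd, 15 min RT; start with substrate 50 nM final; read 0 min and after 10 min RT. Corrected, normalized data; 4-parameter Hill curve fit.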
Pol iota inh = DNA polymerase iota (human) inhibition. Potency, µM (doses to about 115 µM), inactives show top-dose activity, negative = inhibition, usual class: inhibitors. AID 588590. hit rate 1% among 390,000. Q9UNA4. Pol iota fluorescent replication assay, 10 min
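Pol iota at 10 nM preincubated 15 min with compounds at room temperature; reaction started with fluorescent substrate, 50 nM final. Fluorescence read kinetically at 0 and 10 min; buffer-only wells as negative control.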
Pol kappa inh = inhibitors of human DNA polymerase kappa. purified Pol kappa, fluorescent DNA synthesis assay, 10 min. Q9UBT6. AID 588579. hit rate 0.53% among 400,000. Potency, µM (doses to about 107 µM), without a hit: top-dose activity, negative = inhibition, usual class: inhibitors; further: on the % scale 0 is the no-effect control and ±100 the full control effect
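Here, compound and 10 nM enzyme are combined for 15 min at room temperature; adding 50 nM substrate (final) starts DNA synthesis, tracked by fluorescence at 0 and 10 min against buffer-only wells.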
The depositor's hits bear a star; [ ] = dose if it differs, or a comment. Rows were chosen to be rich in hits. Some 2.3% of all compounds tested hit in one or more screens of this group. The call rests on the fitted dose curve; in most records, active means well fitted curve in the direction sought with a large enough effect; inconclusive means small, poorly fitted or top-dose-only effect, or another doubt; inactive means no such curve, though single readings can be large; an effect the other way counts as inactive or inconclusive. Potency means the concentration at half of the fitted maximal effect.

What do the screens show for `Cc1ccccc1C(=O)N1CCc2cc(-c3nc(NC(=O)Cc4ccc5c(c4)OCO5)sc3C)ccc21`?
WRN inhibitor: -0.3%; POLH inh: 1.0%; POLB inh: 0.251µM*; Pol iota inh: 3.6%; Pol kappa inh: -15.7%

How did N#CC1=C(N)C2=C(N3CCCCC3)CCCC2C1(C#N)C#N (stereo unspecified) do in these assays?
WRN inhibitor: inconclusive; POLH inh: 4.3%; POLB inh: -0.3%; Pol iota inh: inconclusive; Pol kappa inh: 50.1µM*

What do the screens show for `O=C(O)/C=C/c1ccc(-c2cccc(C(F)(F)F)c2)o1`?
WRN inhibitor: -4.5%; POLH inh: 19.1%; POLB inh: 11.6%; Pol iota inh: -1.3%; Pol kappa inh: -1.6%[60.1 µM]

What do the screens show for `Cc1ccc(NC(=O)c2ccc(Br)cc2)c(C(=O)c2ccccc2)c1`?
POLH inh: 14.7%; POLB inh: 0.4%; Pol iota inh: 5.7%; Pol kappa inh: -3.4%

What do the screens show for `CCCCn1c(N)c(N(CC(C)C)C(=O)c2oc3ccc(Br)cc3c2C)c(=O)[nH]c1=O`?
WRN inhibitor: 4.2%[11.6 µM]; POLH inh: 79.4µM*; Pol iota inh: inconclusive; Pol kappa inh: -9.5%

Results for CCOc1ccc(NCc2cccn2-c2nnc(N3CCC(C(=O)NCCc4ccc(OC)c(OC)c4)CC3)s2)cc1 ?
POLB inh: 3.9%; Pol iota inh: -8.0%; Pol kappa inh: -5.0%

What do the screens show for `O=C(N/N=C/c1cc(Br)c(O)c(Br)c1O)c1cccnc1`?
WRN inhibitor: -16.8%; POLH inh: 39.8µM*; POLB inh: 39.8µM*; Pol iota inh: 7.1%; Pol kappa inh: -1.5%

Results for CC(=O)Oc1cc2cccc(OC(C)=O)c(=O)c2c(OC(C)=O)c1OC(C)=O ?
WRN inhibitor: 8.91µM*; POLH inh: 10µM*; POLB inh: 0.178µM*; Pol iota inh: 1µM*; Pol kappa inh: 1µM*

How did O=C(Nc1nnc(-c2ccco2)s1)C1CCCCC1 do in these assays?
WRN inhibitor: -2.9%; POLH inh: inconclusive; POLB inh: -12.3%; Pol iota inh: -1.1%; Pol kappa inh: 3.7%

What do the screens show for `O=C(O)/C=C/C(=O)c1c(-c2ccccc2)[nH]c2ccccc12`?
WRN inhibitor: -34.5%; POLH inh: inconclusive; POLB inh: -17.2%; Pol iota inh: 2.51µM*; Pol kappa inh: -2.0%

How did O=C(NC(=S)Nc1cc([N+](=O)[O-])ccc1O)c1ccc2c(c1)OCO2 do in these assays?
WRN inhibitor: -17.4%; POLH inh: 1.1%; POLB inh: 44.7µM*; Pol iota inh: 6.9%; Pol kappa inh: -17.5%

What do the screens show for `C=C(C)C1CC=C(C)/C(=N/NC(=O)CNc2ccc(C)cc2C)C1` (stereo unspecified)?
WRN inhibitor: -21.4%[57.1 µM]; POLH inh: -19.6%; POLB inh: 21.1%; Pol iota inh: 17.4%; Pol kappa inh: -12.4%

What do the screens show for `N#Cc1cc2c(OCC(O)CN3CCN(C(c4ccccc4)c4ccccc4)CC3)cccc2[nH]1` (stereo unspecified)?
Pol kappa inh: -1.6%[19.4 µM]

Results for NCCCNc1ccc(Br)cn1 ?
Pol iota inh: -25.2%; Pol kappa inh: -3.1%

How did CCN(CC)c1ccc(-c2nnc(SCC(=O)NCc3ccco3)n2CC)cc1 do in these assays?
Pol iota inh: -22.5%; Pol kappa inh: -3.3%

Results for Cc1nc(N2CCCC2)ncc1C(=O)N1CCN(c2ccc(Cl)cc2)CC1 ?
POLB inh: 0.8%; Pol iota inh: -3.2%; Pol kappa inh: 2.1%[60.1 µM]

What do the screens show for `CC(NC(=O)/C(C#N)=C/c1ccc([N+](=O)[O-])o1)c1ccccc1` (stereo unspecified)?
WRN inhibitor: 56.2µM*; POLH inh: 50.1µM*; POLB inh: 39.8µM*; Pol iota inh: 20µM*; Pol kappa inh: -37.7%

Results for O=C(NCCc1ccccc1)c1cc(Sc2cccc(Cl)c2)nc2ccccc12 ?
POLH inh: -9.3%; POLB inh: -0.1%; Pol iota inh: 19.0%; Pol kappa inh: -1.3%[60.1 µM]

What do the screens show for `O=C(COC(=O)CNC(=O)c1ccccc1F)Nc1ncc(Cl)cc1Cl`?
WRN inhibitor: -11.1%[11.6 µM]; POLH inh: 50.1µM*; Pol iota inh: inconclusive; Pol kappa inh: -22.6%

How did CNS(=O)(=O)c1cc(N)ccc1C do in these assays?
WRN inhibitor: -3.2%; POLH inh: -5.8%; POLB inh: 37.5%; Pol iota inh: -0.3%; Pol kappa inh: -4.7%

Results for CC(C)OC(=O)c1c2c(n3ccccc13)C(=O)c1ccccc1C2=O ?
WRN inhibitor: 89.1µM*; POLH inh: inconclusive; POLB inh: -5.2%; Pol iota inh: 74.5%; Pol kappa inh: -3.0%

Results for CCCOc1ccc(-c2c(C(=O)N/N=C(\C)c3cccnc3)nnn2-c2nonc2N)cc1 ?
WRN inhibitor: -0.6%; POLH inh: 4.1%; POLB inh: 0.6%; Pol iota inh: 44.7µM*; Pol kappa inh: -30.8%

What do the screens show for `COc1cc(NC(=O)CCc2c(C)nn(-c3ccc(N4CCCCC4)nn3)c2C)cc(OC)c1OC`?
POLH inh: 6.5%; POLB inh: 30.1%; Pol iota inh: 8.3%; Pol kappa inh: 4.8%

Results for O=C1c2ccccc2-c2nnc(-c3ccc(O)cc3)cc21 ?
WRN inhibitor: 1.1%; POLH inh: -4.6%; POLB inh: 1.6%; Pol iota inh: 21.6%; Pol kappa inh: -7.7%[60.1 µM]

Results for COc1cccc(C(=O)/C=C/Nc2ccc(S(=O)(=O)Nc3cnc4ccccc4n3)cc2)c1 ?
WRN inhibitor: inconclusive; POLH inh: 15.8µM*; POLB inh: 2.7%; Pol iota inh: inconclusive; Pol kappa inh: -14.4%

How did Cc1ccc(S(=O)(=O)N2CCN(C(=O)c3cccc(-n4cccc4)c3)CC2)cc1 do in these assays?
WRN inhibitor: inconclusive; POLH inh: 17.8µM*; Pol iota inh: 22.4µM*; Pol kappa inh: 79.4µM*

Results for CCc1ccc(C2CC(=O)c3c([nH]c(C(=O)OCC4CCCCC4)c3C)C2)cc1 (stereo unspecified) ?
POLH inh: 1.7%; POLB inh: 0.3%; Pol iota inh: 6.4%; Pol kappa inh: 8.6%

How did Cc1cc(C(=O)N2CCN(C(c3ccccc3)c3ccccc3)CC2)no1 do in these assays?
WRN inhibitor: -15.7%; POLH inh: -14.5%; POLB inh: 1.3%; Pol iota inh: -14.2%[58.9 µM]; Pol kappa inh: -6.7%

How did Cc1ccc2nc(CSc3nnc(Nc4ccccc4F)s3)cc(=O)n2c1 do in these assays?
WRN inhibitor: -5.4%; POLH inh: -31.5%; POLB inh: 22.4µM*; Pol iota inh: inconclusive; Pol kappa inh: -12.0%

How did COC(=O)c1c(SCC(=O)Nc2ccccc2OC)[nH]c2ccccc2c1=O do in these assays?
POLH inh: -0.7%; POLB inh: -7.9%; Pol iota inh: -23.8%; Pol kappa inh: -11.0%
